These results are taken from PubChem BioAssay (NCI).

SMILES strings stand for the structures. The panel holds about 79,000 compounds, 15% with a hit somewhere; the sample as a whole holds those more often. Unmarked numbers belong to inactive results. No stated cut-off is given here; in the data, active means growth inhibition above about 70%; inactive means the rest.

The nature of one test: NCI Yeast Anticancer Drug Screen. Data for the bub3 strain (AID 167). To be noted: S. cerevisiae bub3 mutant strain, at 50.0 µM, active compounds read high. In a few lines: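 Inhibition values come from growth of compound-treated mutant yeast normalised to vehicle-treated controls.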
As for `COC(=O)/C=C(/C(=O)OC)N(O)C(=O)CN1C(=O)c2ccccc2C1=O`, the growth inhibition is -5.85%.

For the molecule `Cc1ccc(N=c2cc(-c3ccccc3)oc3ccccc23)cc1`, the growth inhibition was 12.7%.

`COc1ccc2c(c1)C(N)CC2=O` (stereo not given): the growth inhibition is 1.75%.

For `COc1ccc(/C=C2\C(=O)N(C(=O)Cc3ccccc3)N=C2C)cc1OC`, the growth inhibition was -12.4%.

In the case of `C=C(C)c1ccc(C(=C)C)cc1`, the growth inhibition was -23.9%.

On to `NC(=O)CN1CC(C2=C(O)CN(CC(N)=O)C2=O)=CC1=O`, for which the growth inhibition is -6.35%.

For `CC(O)C(=O)NN` (stereo not given), the growth inhibition is -4.65%.

In the case of `CCCCOc1cc2c(cc1C(C)c1ccccc1)OCO2` (stereo not given), the growth inhibition is 15.8%.

`C=CCO[Si](OCC=C)(OCC=C)OCC=C`: the growth inhibition was 9.6%.

Take `NCCN1C(=O)c2ccccc2C1(O)c1ccc(Cl)cc1` (stereo not given): the growth inhibition is -14.9%.

Turning to `CCCCSc1nc2c([nH]1)c(=O)n(C)c(=O)n2C`, the growth inhibition is 22.9%.

`O=C(O)CSc1n[nH]c(-c2ccc(O)cc2)n1`: the growth inhibition was 4.95%.

For `CCOC(=O)c1ccc(NC(=O)/C=C/C(=O)O)cc1`, the growth inhibition is -9.7%.

For the molecule `CN1CCC=C(COC(=O)C(C)(C)C)C1`, the growth inhibition is 5.45%.

As for `COc1ccc2nc3cc(Cl)ccc3c(Sc3ccc(NC(C)=O)cc3)c2c1`, the growth inhibition is 11.3%.

Take `CC(C)C(=O)Nc1ccc(Cl)c(Cl)c1`: the growth inhibition was -4.05%.

Turning to `O=C(c1ccccc1)[C@@H]1C[C@H](Sc2ccccc2)c2cc(Cl)ccc2N1`, the growth inhibition is 0.8%.

Consider `NCCCNCCCCNC(=O)C(O)NC(=O)CC(O)CCCCN=C(N)N` (stereo not given), for which the growth inhibition is -2.85%.

With `CCCCC1(NN=C2CCCCC2)C(=O)N(c2ccccc2)N(c2ccccc2)C1=O`, the growth inhibition is -7.4%.

As for `C=Cc1ccccc1N=NC(C(=O)OC)=P(c1ccccc1)(c1ccccc1)c1ccccc1`, the growth inhibition was -4.05%.

With `CC(C)COC1=CC(=O)c2ccccc2C1=O`, the growth inhibition is 35%.

As to `CC(=O)Cc1ccc([N+](=O)[O-])cc1`, the growth inhibition is 4.15%.

In the case of `c1cc2c3c(cccc3c1)N=S=N2`, the growth inhibition was 20.9%.

Consider `O=C1NC(Cc2c[nH]c3ccccc23)C(=O)N2CCCC12` (stereo not given), for which the growth inhibition was -6.3%.

Take `N#C/C(=C\c1cccs1)C(=O)c1ccco1`: the growth inhibition is 17.2%.

`C=CCNCC(O)C(F)(F)C(F)(F)C(F)(F)C(F)(F)C(F)(F)C(F)(F)F` (stereo not given): the growth inhibition is 7.55%.

As to `CSc1cc(Cl)c(C)cc1S(=O)(=O)NC(=O)NNc1ccccn1`, the growth inhibition is -1.5%.

With `NC(=O)CNCC1Cc2ccccc21` (stereo not given), the growth inhibition is 4.6%.

Consider `Nc1ccc2ccccc2c1N=Nc1ccc(/C=C/c2ccc(N=Nc3c(N)ccc4ccccc34)cc2S(=O)(=O)O)c(S(=O)(=O)O)c1`, for which the growth inhibition was 31.9%.

In the case of `COc1ccc(CNc2ccccc2)cc1`, the growth inhibition was -4.05%.

Regarding `CC1CCN(CCOC(=O)c2ccc(OC(C)C)cc2)C1` (stereo not given), the growth inhibition was 11.2%.

`O=C(CO)CC(=O)C(=O)Nc1ccccc1`: the growth inhibition is -4.15%.

As to `O=C1CSC(c2ccc(C(F)(F)F)cc2)N1c1nncs1` (stereo not given), the growth inhibition is 12.6%.

Consider `CC(=O)Nc1ccc(N(C)C)c(C)c1`, for which the growth inhibition is 12.9%.

Take `Cc1cc(NCCN(C)C)nc(Nc2ccc(Cl)cc2)n1`: the growth inhibition is 10.9%.

In the case of `O=C(c1nc2ccc([N+](=O)[O-])cc2[nH]c1=O)C(O)c1ccc([N+](=O)[O-])cc1` (stereo not given), the growth inhibition is -25.4%.

For the molecule `NCC(=O)NCC(=O)NCC(=O)NCC(=O)NCC(=O)NCC(=O)O`, the growth inhibition was -3.5%.

Consider `Nc1cnccn1`, for which the growth inhibition is 9.3%.

Take `Cc1csc2n(C)c(=O)c3ccccc3[n+]12`: the growth inhibition was -1.75%.

Take `CSc1ncnc2ncn(C)c12`: the growth inhibition is 3.25%.

A short description of a further test: NCI Yeast Anticancer Drug Screen. Data for the mlh1 rad18 strain (AID 175). Particulars: S. cerevisiae mlh1 rad18 strain growth inhibition; at 50.0 µM; active compounds read high. The essentials:
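In this whole-cell yeast screen, a strain with altered DNA damage repair is challenged with compound, and its growth is measured against matched vehicle-treated controls.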
As for `COC(=O)/C=C(/C(=O)OC)N(O)C(=O)CN1C(=O)c2ccccc2C1=O`, the growth inhibition is -23.2%.

Regarding `Cc1ccc(N=c2cc(-c3ccccc3)oc3ccccc23)cc1`, the growth inhibition is 20.4%.

In the case of `COc1ccc2c(c1)C(N)CC2=O` (stereo not given), the growth inhibition was -12.9%.

In the case of `COc1ccc(/C=C2\C(=O)N(C(=O)Cc3ccccc3)N=C2C)cc1OC`, the growth inhibition was -42.6%.

For the molecule `C=C(C)c1ccc(C(=C)C)cc1`, the growth inhibition is -40.5%.

With `NC(=O)CN1CC(C2=C(O)CN(CC(N)=O)C2=O)=CC1=O`, the growth inhibition is -9.2%.

`CC(O)C(=O)NN` (stereo not given): the growth inhibition is 9.4%.

On to `CCCCOc1cc2c(cc1C(C)c1ccccc1)OCO2` (stereo not given), for which the growth inhibition is 14.8%.

For `C=CCO[Si](OCC=C)(OCC=C)OCC=C`, the growth inhibition was 3.9%.

For `NCCN1C(=O)c2ccccc2C1(O)c1ccc(Cl)cc1` (stereo not given), the growth inhibition was -0.65%.

Take `CCCCSc1nc2c([nH]1)c(=O)n(C)c(=O)n2C`: the growth inhibition was 1.5%.

On to `O=C(O)CSc1n[nH]c(-c2ccc(O)cc2)n1`, for which the growth inhibition is 37.2%.

Regarding `CCOC(=O)c1ccc(NC(=O)/C=C/C(=O)O)cc1`, the growth inhibition was -15.3%.

As to `CN1CCC=C(COC(=O)C(C)(C)C)C1`, the growth inhibition is 18.4%.

In the case of `COc1ccc2nc3cc(Cl)ccc3c(Sc3ccc(NC(C)=O)cc3)c2c1`, the growth inhibition is 9.1%.

Take `CC(C)C(=O)Nc1ccc(Cl)c(Cl)c1`: the growth inhibition is 58.1%.

Regarding `O=C(c1ccccc1)[C@@H]1C[C@H](Sc2ccccc2)c2cc(Cl)ccc2N1`, the growth inhibition was -3.5%.

Turning to `NCCCNCCCCNC(=O)C(O)NC(=O)CC(O)CCCCN=C(N)N` (stereo not given), the growth inhibition is -24.1%.

For the molecule `CCCCC1(NN=C2CCCCC2)C(=O)N(c2ccccc2)N(c2ccccc2)C1=O`, the growth inhibition was -8.65%.

As for `C=Cc1ccccc1N=NC(C(=O)OC)=P(c1ccccc1)(c1ccccc1)c1ccccc1`, the growth inhibition is -10.9%.

Turning to `CC(C)COC1=CC(=O)c2ccccc2C1=O`, the growth inhibition was -7%.

With `CC(=O)Cc1ccc([N+](=O)[O-])cc1`, the growth inhibition is 12.2%.

Regarding `c1cc2c3c(cccc3c1)N=S=N2`, the growth inhibition was 12.2%.

For `O=C1NC(Cc2c[nH]c3ccccc23)C(=O)N2CCCC12` (stereo not given), the growth inhibition is 8.85%.

Regarding `N#C/C(=C\c1cccs1)C(=O)c1ccco1`, the growth inhibition was -5.85%.

For the molecule `C=CCNCC(O)C(F)(F)C(F)(F)C(F)(F)C(F)(F)C(F)(F)C(F)(F)F` (stereo not given), the growth inhibition is 27.6%.

Regarding `CSc1cc(Cl)c(C)cc1S(=O)(=O)NC(=O)NNc1ccccn1`, the growth inhibition is 21%.

For `NC(=O)CNCC1Cc2ccccc21` (stereo not given), the growth inhibition is 7.45%.

With `Nc1ccc2ccccc2c1N=Nc1ccc(/C=C/c2ccc(N=Nc3c(N)ccc4ccccc34)cc2S(=O)(=O)O)c(S(=O)(=O)O)c1`, the growth inhibition is 53.4%.

Regarding `COc1ccc(CNc2ccccc2)cc1`, the growth inhibition is -9.4%.

With `CC1CCN(CCOC(=O)c2ccc(OC(C)C)cc2)C1` (stereo not given), the growth inhibition was 12.1%.

With `O=C(CO)CC(=O)C(=O)Nc1ccccc1`, the growth inhibition is -9.9%.

On to `O=C1CSC(c2ccc(C(F)(F)F)cc2)N1c1nncs1` (stereo not given), for which the growth inhibition is 24.2%.

Consider `CC(=O)Nc1ccc(N(C)C)c(C)c1`, for which the growth inhibition is -10.2%.

For `Cc1cc(NCCN(C)C)nc(Nc2ccc(Cl)cc2)n1`, the growth inhibition was 54.8%.

For the molecule `O=C(c1nc2ccc([N+](=O)[O-])cc2[nH]c1=O)C(O)c1ccc([N+](=O)[O-])cc1` (stereo not given), the growth inhibition is 31.5%.

As for `NCC(=O)NCC(=O)NCC(=O)NCC(=O)NCC(=O)NCC(=O)O`, the growth inhibition is -3.65%.

Consider `Nc1cnccn1`, for which the growth inhibition is -10.6%.

On to `Cc1csc2n(C)c(=O)c3ccccc3[n+]12`, for which the growth inhibition is 32.8%.

As to `CSc1ncnc2ncn(C)c12`, the growth inhibition was 1.75%.
